Most compounds without a hit are left out; they make up all but 2.2% or so of the library.
Myeloid diff MLP – compounds promoting myeloid differentiation; 360,000 compounds, 1% hits; calls only at 10 µM; ER-HoxA9 myeloid progenitors, lysozyme-GFP differentiation, flow cytometry; AID 624256;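 active means normalized GFP-positive differentiation at or above the plate's own cutoff, the solvent-only control mean plus 3 SD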;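 further: cells exposed to compound for four days before flow analysis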
ABCB6 inh MLPCN – inhibitors of human ABC transporter ABCB6; Q9NP58; K562-ABCB6 porphyrin accumulation, flow cytometry, 1 h; active compounds read low; fluorescence ratio to DMSO, % at 10 µM; 360,000 compounds, 0.19% hits; AID 602162;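 active means fluorescence ratio to DMSO below 75%, the collection mean minus 3 SD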;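 further: signal is porphyrin accumulated inside mitochondria; 100% equals median channel fluorescence of DMSO control wells; lower ratio means ABCB6 inhibition with less porphyrin fluorescence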
Target sequence (Q9NP58 whole entry, looked up): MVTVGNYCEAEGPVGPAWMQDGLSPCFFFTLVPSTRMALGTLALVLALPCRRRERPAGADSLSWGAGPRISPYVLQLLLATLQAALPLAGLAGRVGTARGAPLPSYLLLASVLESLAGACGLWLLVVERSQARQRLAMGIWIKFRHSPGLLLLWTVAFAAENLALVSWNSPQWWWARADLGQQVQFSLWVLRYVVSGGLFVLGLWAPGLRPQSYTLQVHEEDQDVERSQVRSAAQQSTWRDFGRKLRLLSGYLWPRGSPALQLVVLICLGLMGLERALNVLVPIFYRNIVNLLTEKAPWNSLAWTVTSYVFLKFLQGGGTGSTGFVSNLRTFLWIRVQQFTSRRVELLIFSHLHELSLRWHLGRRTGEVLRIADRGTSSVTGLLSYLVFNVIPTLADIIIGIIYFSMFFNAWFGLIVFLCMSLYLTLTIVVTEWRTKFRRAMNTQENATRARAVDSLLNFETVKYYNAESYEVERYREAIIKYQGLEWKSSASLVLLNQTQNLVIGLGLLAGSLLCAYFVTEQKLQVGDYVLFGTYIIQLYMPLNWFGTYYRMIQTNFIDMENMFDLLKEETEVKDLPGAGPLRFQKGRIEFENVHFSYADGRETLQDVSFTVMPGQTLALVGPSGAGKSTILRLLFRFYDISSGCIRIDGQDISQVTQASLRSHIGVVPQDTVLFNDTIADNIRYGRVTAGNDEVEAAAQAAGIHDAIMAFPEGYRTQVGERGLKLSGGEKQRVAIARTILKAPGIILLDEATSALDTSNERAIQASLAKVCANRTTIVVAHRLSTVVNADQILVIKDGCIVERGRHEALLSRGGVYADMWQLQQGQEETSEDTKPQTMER
iPSC survival up – hiPSC single-cell survival enhancement; ATPlite luminescence; 100% = ROCK inhibitor wells, 0% = DMSO; survival enhancement, % at 20 µM; 360,000 compounds, 0.044% hits; in the data active means survival enhancement above about 18%;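 further: cells exposed to compounds for 16 hours before the ATP read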
Cardio protect – modulators protecting cardiomyocytes from myocardial damage. H9c2 cardiomyocytes, H2O2 injury protection, ATPLite, 2 h. protection from H2O2 cell death, % at 20 µM. 360,000 compounds, 0.63% hits. AID 588492;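 active means compounds giving at least 50% protection of heart cells from peroxide-induced death in the single-dose screen, raw or plate-pattern-corrected value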;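 further: 0% = DMSO wells with peroxide and 100% = DMSO wells without peroxide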
beta cell repl – induces beta-cell replication in MIN6 cells | MIN6 cells proliferation, ATPlite luminescence, 48 h; cells starved in 0.2% serum; 100% = growth in 10% serum | proliferation, % at 10 µM | 330,000 compounds, 0.29% hits;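 active means compounds whose signal lies at least 3.5 SD above the mean of all wells on their plate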;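 further: 0% = DMSO-treated cells in low-serum medium and 100% = 10% serum control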
Myeloid diff – promotes myeloid progenitor differentiation. 2,300 compounds, 2% hits. ER-HoxA9 myeloid progenitors, GFP/Mac1 double-positive flow. AID 651706. calls only. shares compounds with Myeloid diff MLP;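 active means share of green or green-and-red cells above 9 and 9% in run 1 or 4 and 3% in run 2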
GFP autofluor – flagged as fluorescent in myeloid differentiation counter-screen. shares compounds with Myeloid diff MLP. ER-HoxA9 myeloid progenitors, no estrogen, GFP autofluorescence flow cytometry; vehicle wells 0%, positive control 100%. fluorescence response, % (no concentration beside the values). 2,300 compounds, 7.4% hits. AID 651707;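 active means over 5% cells positive for green fluorescent reporter, or over 2% positive for both it and APC stain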;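 further: range taken on the double positive population between DMSO and positive control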
* = called active by the depositor; i = inactive; / = not tested or not shown; + = active, no number.

SMILES	Myeloid diff MLP	ABCB6 inh MLPCN	iPSC survival up	Cardio protect	beta cell repl	Myeloid diff	GFP autofluor
Cc1ccc(NS(=O)(=O)c2cc3c4c(cccc4c2)C(=O)NC3=O)cc1C	+	98	-1	34	-6	i	2
N#Cc1ccc(Nc2nc(-c3ccc(O)cc3O)cs2)cc1C(F)(F)F	i	92	0	0	-7	/	/
Fc1ccc(-c2cc3nc(-c4ccccc4)cc(N4CCOCC4)n3n2)cc1	i	97	-1	22	-3	i	0
O=C(Nc1cccc(C(F)(F)F)c1)C1C2CC3OC(=O)C1C3C2 (configuration not stated)	+	102	-2	-4	-1	i	0
COc1ccc(C(=O)Nc2nc(C)c(C(C)=O)s2)cc1S(=O)(=O)N1CCOCC1	i	94	0	5	0	/	/
O=C(CCc1nnc(Cc2c[nH]c3ccccc23)o1)NCC1CC12CCCCC2 (configuration not stated)	i	95	0	-5	-4	i	1
CN(C)S(=O)(=O)c1cccc(NC(=O)c2ccc(S(=O)(=O)N3CCCC3)cc2)c1	i	100	0	-6	4	/	/
CC1=C(CC(=O)c2ccccc2)C(=O)c2ccccc2C1=O	+	105	-3	-13	-6	i	4.2*
Cn1c2ccc(F)cc2c2nc3ccccc3nc21	i	97	0	0	2	/	/
CCOC(=O)C1CCN(CCC(=O)Nc2ccccc2Cl)CC1	i	97	1	1	0	i	0
O=c1oc(-c2cccs2)nc2c1cnn2-c1ccccc1	i	98	-3	16	-2	i	1
Cc1ccc(O)c(NC(=O)C2=CC(c3ccco3)=NS(=O)(=O)N2C)c1	i	97	-1	-6	-4	/	/
COc1ccc(/C=N/NC2=NS(=O)(=O)c3ccccc32)cc1OC(C)=O	i	107	-1	-2	4	i	0
COc1ccc(CN(C(=O)CN2C(=O)COc3ccccc32)C2CCCC2)c(OC)c1	i	98	-3	-5	-2	i	0
O=C(NCc1ccco1)c1ccc2c(c1)N(Cc1ccccc1)CCS2	i	101	2	-3	-2	i	1
CCOC(=O)N1CCN(S(=O)(=O)c2ccc3[nH]c(=O)sc3c2)CC1	i	97	-1	-2	-1	/	/
CSc1nc(-c2ccco2)cc(C(F)(F)F)c1C#N	i	102	0	-6	1	/	/
CC1=C(C(=O)O)N2C(=O)C(NC(=O)c3nn(C)c(C)c3Cl)C2SC1 (configuration not stated)	i	103	1	8	0	i	0
CCn1c(/C=C/N(C(C)=O)c2ccccc2)[n+](CC)c2ccc(Cl)cc21	i	108	1	-3	-1	/	/
c1cc2c(cc1NC1CCCCCC1)OCO2	+	110	-1	0	3	i	0
C=CCn1c(Cc2ccc(OC)cc2)nnc1SCC(N)=O	i	94	2	-4	-2	/	/
COc1ncc(-c2cccc3nccn23)c(OC)n1	i	96	-2	6	/	/	/
Cc1ccc(C)c(S(=O)(=O)N2CCCC2CNC(=O)C(=O)NCCc2ccco2)c1 (configuration not stated)	i	97	1	3	-2	/	/
O=C(N/N=C/c1ccncc1)c1ccccc1OCc1ccc(Br)cc1	i	100	1	34	-1	i	0
COc1cc(SC)ccc1C(=O)Nc1c(Cl)cncc1Cl	i	110	0	-6	-1	/	/
SMILES	Myeloid diff MLP	ABCB6 inh MLPCN	iPSC survival up	Cardio protect	beta cell repl	Myeloid diff	GFP autofluor
CCOC(=O)C1CCCN(C(=O)CNS(=O)(=O)c2ccc(Br)s2)C1 (configuration not stated)	+	99	1	-2	-1	i	0
Cc1ccccc1S(=O)(=O)c1cc2ccccc2nc1N	i	101	2	-11	-1	i	0
CCOc1ccc(N(Cc2cc3cc(OC)ccc3[nH]c2=O)C(=O)C2CCCO2)cc1 (configuration not stated)	+	97	2	50	1	i	0
O=C(NCc1cccnc1)c1ccc([N+](=O)[O-])o1	+	102	-3	-30	-1	i	2
CCOC(=O)c1ccc(NC(=O)COc2cc(=O)n(CC)c3ccccc23)cc1	i	102	0	9	-1	/	/
CC(=O)c1cc2c(cc1NC(=O)CCc1c(C)nc3ncnn3c1C)OCO2	i	97	0	11	-1	/	/
COC(=O)c1ccc(Nc2cc(C)nc3ccc(C)cc23)cc1	+	101	-1	-9	-4	i	3
O=[N+]([O-])c1ccc(NS(=O)(=O)c2cccc3cccnc23)cc1	i	99	0	-3	1	/	/
O=C1CC(C(=O)N2CCCc3ccccc32)CN1c1ccc(Cl)cc1 (configuration not stated)	i	92	1	4	-1	i	0
Nc1nc2c(s1)CCc1ccccc1-2	i	96	0	-8	-7	/	/
CCOc1ccc(-n2c(COc3ccc(C)cc3)nnc2SCC(N)=O)cc1	i	97	-1	-5	/	i	0
Nc1nc(-c2ccc(F)cc2)cc(C(F)(F)F)n1	i	88	-1	-6	0	i	1
NC(N)=NS(=O)(=O)c1ccc(N)cc1	i	105	0	3	-6	/	/
O=C1COc2ccc3ccccc3c21	i	99	0	0	-2	i	1
CCOC(=O)c1cccc(NC(=O)CSc2nnc(COc3ccc(Cl)cc3)o2)c1	i	98	5	-1	-1	/	/
COC(=O)c1ccccc1NC(=O)Oc1ccc(F)cc1	i	104	-3	2	0	i	0
N/C(=N\OC(=O)C12CC3CC(CC(C3)C1)C2)c1cccnc1	i	102	-2	-6	-2	i	0

Assay outcomes (PubChem BioAssay)
